Data taken from the supplement of paper PMC11732987, “Enantioselective OTUD7B fragment discovery through chemoproteomics screening and high-throughput optimisation” (Communications Chemistry, 2025).

Key:
Assay in all cases: log2 ratio of Biotin-Ahx-Ub-VS probe labelling (fragment/DMSO); higher = less target engagement (more negative = stronger competition), active = hit call of the paper (q ≤ 0.05, log2 ratio ≤ -1)
Settings in all cases: compound concentration: 200 uM; treatment time: 3 h
[1] = molecular target: USP9X (UniProt Q93008)
Summary of the method: (§1)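 HEK293T lysate (495 µg per sample, in Tris/CHAPS/IGEPAL buffer with protease inhibitors) was treated in triplicate with fragment at 200 µM or with DMSO for 3 h. It was then treated with Biotin-Ahx-Ub-VS (0.5 µM final) for 1 h. Labelled DUBs were NeutrAvidin-enriched, digested with LysC and trypsin, and run by diaPASEF LC-MS/MS. Spectronaut label-free quantities were global-median-normalised. Values are average log2 ratios fragment/DMSO by unpaired t-test, using proteins with ≥2 unique peptides.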

[2] = molecular target: UniProt O00487
Summary of the method: as §1

[3] = molecular target: UniProt O00507
Summary of the method: as §1

[4] = molecular target: UniProt P51784
Summary of the method: as §1

[5] = molecular target: T1, UniProt Q5T2D3
T1 sequence (whole entry): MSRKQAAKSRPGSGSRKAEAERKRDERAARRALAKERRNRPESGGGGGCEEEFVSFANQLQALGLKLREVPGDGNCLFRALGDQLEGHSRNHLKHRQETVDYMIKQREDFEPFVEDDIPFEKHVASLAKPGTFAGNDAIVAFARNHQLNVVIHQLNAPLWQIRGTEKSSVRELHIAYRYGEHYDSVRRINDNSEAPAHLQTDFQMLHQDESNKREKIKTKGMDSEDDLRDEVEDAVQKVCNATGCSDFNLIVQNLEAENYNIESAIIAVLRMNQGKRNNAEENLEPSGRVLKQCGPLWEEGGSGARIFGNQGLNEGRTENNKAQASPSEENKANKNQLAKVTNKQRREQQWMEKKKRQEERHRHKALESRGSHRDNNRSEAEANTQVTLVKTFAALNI
Summary of the method: as §1

[6] = molecular target: T2, UniProt Q8TE49
T2 sequence (whole entry): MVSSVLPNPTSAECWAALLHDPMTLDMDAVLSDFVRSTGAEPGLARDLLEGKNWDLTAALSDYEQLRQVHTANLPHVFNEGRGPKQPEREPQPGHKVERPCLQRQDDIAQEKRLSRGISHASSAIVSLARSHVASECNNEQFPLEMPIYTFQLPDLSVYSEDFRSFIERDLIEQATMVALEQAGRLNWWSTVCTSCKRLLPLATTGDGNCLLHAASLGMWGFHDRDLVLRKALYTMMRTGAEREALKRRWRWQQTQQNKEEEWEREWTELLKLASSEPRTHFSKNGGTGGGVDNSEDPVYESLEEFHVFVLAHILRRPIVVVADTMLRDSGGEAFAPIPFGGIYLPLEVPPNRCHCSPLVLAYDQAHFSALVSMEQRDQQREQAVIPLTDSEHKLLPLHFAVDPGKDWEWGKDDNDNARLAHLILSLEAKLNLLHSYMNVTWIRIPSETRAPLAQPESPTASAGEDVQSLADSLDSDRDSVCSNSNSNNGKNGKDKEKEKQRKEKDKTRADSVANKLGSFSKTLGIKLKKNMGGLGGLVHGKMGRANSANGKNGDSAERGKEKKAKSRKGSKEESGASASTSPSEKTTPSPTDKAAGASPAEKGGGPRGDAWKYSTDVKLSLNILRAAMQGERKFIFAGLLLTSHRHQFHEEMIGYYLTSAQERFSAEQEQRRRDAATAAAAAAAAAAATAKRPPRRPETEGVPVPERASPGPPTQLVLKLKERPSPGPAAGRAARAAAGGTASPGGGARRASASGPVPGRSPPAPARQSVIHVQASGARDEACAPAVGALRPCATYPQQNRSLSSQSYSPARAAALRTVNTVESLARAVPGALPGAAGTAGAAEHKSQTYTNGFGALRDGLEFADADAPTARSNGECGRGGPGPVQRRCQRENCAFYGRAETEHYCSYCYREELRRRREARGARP
Summary of the method: as §1

[7] = molecular target: T3, UniProt Q9P2H5
T3 sequence (whole entry): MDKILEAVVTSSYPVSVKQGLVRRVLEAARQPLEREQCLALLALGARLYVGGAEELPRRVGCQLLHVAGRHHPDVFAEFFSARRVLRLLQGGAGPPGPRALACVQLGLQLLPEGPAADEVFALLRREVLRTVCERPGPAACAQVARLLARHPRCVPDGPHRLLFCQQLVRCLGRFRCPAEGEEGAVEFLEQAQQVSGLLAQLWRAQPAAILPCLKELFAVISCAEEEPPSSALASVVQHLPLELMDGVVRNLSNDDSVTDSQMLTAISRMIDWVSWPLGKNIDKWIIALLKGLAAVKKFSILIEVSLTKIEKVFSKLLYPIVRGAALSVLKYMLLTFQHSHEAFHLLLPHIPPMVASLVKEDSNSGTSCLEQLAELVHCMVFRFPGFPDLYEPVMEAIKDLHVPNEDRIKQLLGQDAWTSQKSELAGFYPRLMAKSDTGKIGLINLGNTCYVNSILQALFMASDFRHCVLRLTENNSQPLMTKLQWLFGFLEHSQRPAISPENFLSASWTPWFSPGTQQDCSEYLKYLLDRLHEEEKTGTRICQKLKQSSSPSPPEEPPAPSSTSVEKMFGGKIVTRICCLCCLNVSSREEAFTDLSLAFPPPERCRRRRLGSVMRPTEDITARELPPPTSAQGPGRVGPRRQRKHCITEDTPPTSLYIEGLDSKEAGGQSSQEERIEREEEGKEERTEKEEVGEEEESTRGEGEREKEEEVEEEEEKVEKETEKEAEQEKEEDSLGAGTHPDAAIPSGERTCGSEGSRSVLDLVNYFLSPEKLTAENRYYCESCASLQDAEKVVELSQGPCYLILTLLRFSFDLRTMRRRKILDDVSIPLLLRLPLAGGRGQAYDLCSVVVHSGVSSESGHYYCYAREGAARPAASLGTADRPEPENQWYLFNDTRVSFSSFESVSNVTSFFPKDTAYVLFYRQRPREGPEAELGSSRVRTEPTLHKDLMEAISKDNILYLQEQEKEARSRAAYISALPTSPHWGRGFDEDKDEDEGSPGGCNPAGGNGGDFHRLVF
Summary of the method: as §1

[8] = molecular target: T4, UniProt Q9UGI0
T4 sequence (whole entry): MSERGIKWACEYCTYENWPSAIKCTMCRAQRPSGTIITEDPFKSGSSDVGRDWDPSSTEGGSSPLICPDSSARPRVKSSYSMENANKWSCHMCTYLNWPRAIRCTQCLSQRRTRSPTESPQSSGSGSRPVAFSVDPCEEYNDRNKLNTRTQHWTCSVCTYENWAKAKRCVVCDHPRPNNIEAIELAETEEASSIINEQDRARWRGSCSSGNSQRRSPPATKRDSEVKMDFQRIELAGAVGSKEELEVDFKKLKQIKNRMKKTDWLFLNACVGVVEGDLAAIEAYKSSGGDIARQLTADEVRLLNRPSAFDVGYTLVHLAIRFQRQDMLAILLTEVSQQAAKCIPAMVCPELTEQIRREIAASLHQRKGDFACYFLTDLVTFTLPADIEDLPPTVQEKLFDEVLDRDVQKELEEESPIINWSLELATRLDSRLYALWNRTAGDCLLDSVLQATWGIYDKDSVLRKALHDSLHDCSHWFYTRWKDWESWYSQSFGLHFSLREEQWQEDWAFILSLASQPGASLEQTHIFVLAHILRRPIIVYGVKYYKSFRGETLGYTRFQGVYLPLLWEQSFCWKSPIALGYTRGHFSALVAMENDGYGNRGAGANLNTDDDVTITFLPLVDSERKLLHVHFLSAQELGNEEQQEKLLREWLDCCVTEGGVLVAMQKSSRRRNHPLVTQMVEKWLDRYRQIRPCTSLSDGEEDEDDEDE
Summary of the method: as §1

[9] = molecular target: T5, YOD1 (UniProt Q5VVQ6)
T5 sequence (whole entry): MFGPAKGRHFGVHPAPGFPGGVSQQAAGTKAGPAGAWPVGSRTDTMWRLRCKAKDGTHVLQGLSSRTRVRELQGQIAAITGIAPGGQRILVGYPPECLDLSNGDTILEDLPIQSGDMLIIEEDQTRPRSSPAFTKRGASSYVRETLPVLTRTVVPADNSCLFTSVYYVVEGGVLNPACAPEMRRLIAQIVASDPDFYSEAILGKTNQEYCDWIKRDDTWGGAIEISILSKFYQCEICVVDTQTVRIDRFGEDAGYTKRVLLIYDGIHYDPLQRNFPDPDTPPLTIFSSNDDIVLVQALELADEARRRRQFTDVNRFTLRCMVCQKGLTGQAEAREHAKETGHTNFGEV
Summary of the method: as §1

Measured: log2 ratio of Biotin-Ahx-Ub-VS probe labelling

Chain of UniProt P51784 (P51784 whole entry): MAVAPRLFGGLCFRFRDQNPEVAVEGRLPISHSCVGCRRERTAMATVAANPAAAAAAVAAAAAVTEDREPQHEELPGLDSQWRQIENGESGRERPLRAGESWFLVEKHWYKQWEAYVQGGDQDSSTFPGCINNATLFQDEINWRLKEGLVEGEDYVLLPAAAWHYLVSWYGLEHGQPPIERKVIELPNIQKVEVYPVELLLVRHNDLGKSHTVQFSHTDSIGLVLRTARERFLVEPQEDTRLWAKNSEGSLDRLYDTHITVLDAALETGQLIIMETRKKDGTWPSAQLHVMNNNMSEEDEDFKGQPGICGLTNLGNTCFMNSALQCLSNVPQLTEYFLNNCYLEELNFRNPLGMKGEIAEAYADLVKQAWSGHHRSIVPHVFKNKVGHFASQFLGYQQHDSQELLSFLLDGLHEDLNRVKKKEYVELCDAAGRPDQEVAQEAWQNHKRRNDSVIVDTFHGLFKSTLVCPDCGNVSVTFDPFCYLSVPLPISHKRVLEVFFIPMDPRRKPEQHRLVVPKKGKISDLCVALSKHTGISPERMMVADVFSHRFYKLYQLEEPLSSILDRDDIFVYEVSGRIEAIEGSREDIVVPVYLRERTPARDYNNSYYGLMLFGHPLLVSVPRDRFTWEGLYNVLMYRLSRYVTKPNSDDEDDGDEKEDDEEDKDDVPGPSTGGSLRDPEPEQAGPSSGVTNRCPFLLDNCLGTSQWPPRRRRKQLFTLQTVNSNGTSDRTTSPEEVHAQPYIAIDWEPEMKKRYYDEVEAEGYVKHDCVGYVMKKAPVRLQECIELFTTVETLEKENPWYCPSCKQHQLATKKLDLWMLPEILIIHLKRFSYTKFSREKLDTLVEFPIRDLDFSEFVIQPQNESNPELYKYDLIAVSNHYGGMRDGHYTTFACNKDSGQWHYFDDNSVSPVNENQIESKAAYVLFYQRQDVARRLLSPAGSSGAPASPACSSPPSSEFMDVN
Chain of UniProt O00487 (O00487 whole entry): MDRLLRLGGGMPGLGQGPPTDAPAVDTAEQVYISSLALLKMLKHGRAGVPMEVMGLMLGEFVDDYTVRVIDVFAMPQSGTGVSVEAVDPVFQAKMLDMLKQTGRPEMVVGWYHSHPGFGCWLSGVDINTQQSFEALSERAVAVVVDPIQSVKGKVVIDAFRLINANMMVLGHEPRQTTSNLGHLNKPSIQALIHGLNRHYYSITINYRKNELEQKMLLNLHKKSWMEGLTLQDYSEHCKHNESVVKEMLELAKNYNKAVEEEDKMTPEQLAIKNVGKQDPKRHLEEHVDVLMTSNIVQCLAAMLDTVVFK
Chain of USP9X (Q93008 whole entry, the tested form may be a part): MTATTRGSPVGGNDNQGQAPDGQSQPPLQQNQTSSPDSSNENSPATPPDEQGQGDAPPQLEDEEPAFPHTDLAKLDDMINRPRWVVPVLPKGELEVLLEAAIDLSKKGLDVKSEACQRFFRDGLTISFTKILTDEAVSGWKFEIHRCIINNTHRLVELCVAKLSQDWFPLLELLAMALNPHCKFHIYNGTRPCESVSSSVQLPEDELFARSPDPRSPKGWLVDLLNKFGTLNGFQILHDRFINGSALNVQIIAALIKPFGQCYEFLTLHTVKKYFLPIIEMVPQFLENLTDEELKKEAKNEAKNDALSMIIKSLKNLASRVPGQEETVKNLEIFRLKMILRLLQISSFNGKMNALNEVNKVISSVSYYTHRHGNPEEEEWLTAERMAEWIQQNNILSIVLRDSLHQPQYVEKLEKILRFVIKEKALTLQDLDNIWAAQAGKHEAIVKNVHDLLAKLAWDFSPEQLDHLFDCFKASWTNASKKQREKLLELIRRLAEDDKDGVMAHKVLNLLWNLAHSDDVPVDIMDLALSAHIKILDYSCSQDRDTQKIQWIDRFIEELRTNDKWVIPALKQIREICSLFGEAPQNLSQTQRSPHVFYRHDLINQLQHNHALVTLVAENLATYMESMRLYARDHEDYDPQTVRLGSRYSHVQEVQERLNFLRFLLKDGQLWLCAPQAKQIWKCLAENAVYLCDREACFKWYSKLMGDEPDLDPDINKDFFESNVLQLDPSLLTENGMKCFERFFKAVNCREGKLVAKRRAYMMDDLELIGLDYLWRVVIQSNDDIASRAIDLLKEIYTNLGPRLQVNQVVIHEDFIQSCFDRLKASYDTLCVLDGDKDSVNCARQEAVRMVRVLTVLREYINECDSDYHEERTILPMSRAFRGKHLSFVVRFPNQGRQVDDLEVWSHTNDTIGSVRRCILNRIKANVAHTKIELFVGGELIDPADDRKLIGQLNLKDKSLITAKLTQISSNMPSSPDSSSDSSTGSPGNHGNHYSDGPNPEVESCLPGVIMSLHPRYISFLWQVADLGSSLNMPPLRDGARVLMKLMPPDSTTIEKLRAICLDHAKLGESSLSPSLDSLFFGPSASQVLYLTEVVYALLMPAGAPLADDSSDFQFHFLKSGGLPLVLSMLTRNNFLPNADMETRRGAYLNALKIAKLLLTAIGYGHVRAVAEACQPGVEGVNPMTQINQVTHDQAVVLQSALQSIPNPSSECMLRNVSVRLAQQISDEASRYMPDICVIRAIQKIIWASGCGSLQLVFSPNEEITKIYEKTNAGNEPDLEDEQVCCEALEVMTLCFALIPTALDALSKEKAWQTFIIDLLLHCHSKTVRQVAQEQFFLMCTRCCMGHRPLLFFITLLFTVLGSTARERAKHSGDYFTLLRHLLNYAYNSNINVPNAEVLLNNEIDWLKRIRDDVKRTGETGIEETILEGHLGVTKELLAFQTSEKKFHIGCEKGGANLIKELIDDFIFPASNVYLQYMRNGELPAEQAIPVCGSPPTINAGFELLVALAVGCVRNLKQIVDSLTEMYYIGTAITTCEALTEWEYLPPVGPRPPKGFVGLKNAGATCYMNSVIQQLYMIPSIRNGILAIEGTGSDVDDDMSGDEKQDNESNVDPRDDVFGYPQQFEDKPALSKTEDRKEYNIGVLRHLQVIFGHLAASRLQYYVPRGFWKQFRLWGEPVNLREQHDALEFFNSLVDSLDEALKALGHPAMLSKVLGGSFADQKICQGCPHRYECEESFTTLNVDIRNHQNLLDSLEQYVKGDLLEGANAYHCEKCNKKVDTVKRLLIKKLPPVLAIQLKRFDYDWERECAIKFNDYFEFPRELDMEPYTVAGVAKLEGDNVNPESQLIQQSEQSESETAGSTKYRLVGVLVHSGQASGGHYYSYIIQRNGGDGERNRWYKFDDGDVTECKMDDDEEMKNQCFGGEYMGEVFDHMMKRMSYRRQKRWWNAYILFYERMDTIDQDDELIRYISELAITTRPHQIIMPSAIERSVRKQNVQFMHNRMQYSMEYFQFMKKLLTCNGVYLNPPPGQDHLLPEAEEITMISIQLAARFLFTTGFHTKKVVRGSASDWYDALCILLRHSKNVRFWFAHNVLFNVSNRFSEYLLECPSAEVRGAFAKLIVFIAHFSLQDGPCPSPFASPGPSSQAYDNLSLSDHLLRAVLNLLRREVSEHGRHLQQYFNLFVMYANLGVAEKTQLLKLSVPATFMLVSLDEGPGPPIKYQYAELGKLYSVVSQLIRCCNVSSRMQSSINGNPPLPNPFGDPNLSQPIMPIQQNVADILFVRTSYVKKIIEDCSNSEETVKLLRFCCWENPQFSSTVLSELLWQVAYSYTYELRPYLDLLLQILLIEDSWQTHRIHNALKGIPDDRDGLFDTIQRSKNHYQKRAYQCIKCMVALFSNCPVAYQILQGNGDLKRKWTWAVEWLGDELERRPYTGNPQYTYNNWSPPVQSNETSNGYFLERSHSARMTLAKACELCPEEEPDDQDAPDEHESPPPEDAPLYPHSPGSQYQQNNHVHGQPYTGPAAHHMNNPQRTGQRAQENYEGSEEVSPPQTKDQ

Cc1cc(Cl)ccc1NC(=O)CCl
inactive: [1] -0.0827 | [2] -0.165 | [3] 0.519 | [4] -0.115 | [5] -0.142 | [6] -0.396 | [7] -0.193 | [8] -0.477 | [9] -0.175
